Assay results: PubChem BioAssay AID1159580 (chemical genetic matrix, 2015)
Screen size: about 5,500 compounds; about 2,000 (36%) were called active. Not shown: some 18% with an inconclusive outcome. No stated cut-off is given here; in the data, active means normalized growth mostly below about 0.91 (no sharp cut-off); inconclusive means no clear call, values can overlap the other calls; inactive means mostly above about 0.92. This is one part of the list.

Test: chemical genetic growth profiling, strain panel (AID 1159580);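 further: tested at 20 µM; growth read once vehicle control cultures reached saturation at 30 °C; 1 = growth at the plate median or of vehicle wells; lower values mean less growth of the strain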
Conditions: S. cerevisiae deletion strains, growth OD

Measured: normalized growth

COc1ccc(/C=C/c2cc(O)cc(O[C@@H]3O[C@H](CO)[C@@H](O)[C@H](O)[C@H]3O)c2)cc1
inactive: locus YBR021W, strain FUR4, active compounds read low 1.02 | locus YBR229C, strain ROT2, active compounds read low 0.955 | locus YCL029C, strain bik1, active compounds read low 0.984 | locus YDL035C, strain GPR1, active compounds read low 0.972 | locus YDL074C, strain BRE1, active compounds read low 1.02 | locus YDL101C, strain DUN1, active compounds read low 1 | locus YDL134C, strain PPH21, active compounds read low 1 | locus YDL185W, strain tfp1, active compounds read low 0.974 | locus YDL192W, strain arf1, active compounds read low 0.994 | locus YDR101C, strain arx1, active compounds read low 1.01 | locus YDR150W, strain NUM1, active compounds read low 0.997 | locus YDR162C, strain NBP2, active compounds read low 0.977 | locus YDR318W, strain mcm21, active compounds read low 0.986 | locus YDR388W, active compounds read low 1 | locus YDR502C, strain sam2, active compounds read low 0.998 | locus YEL061C, strain CIN8, active compounds read low 0.994 | locus YER110C, active compounds read low 0.987 | locus YER155C, strain BEM2, active compounds read low 1.02 | locus YER167W, strain BCK2, active compounds read low 0.978 | locus YGL078C, strain dbp3, active compounds read low 0.987 | locus YGL086W, strain mad1, active compounds read low 1.02 | locus YGL248W, strain PDE1, active compounds read low 0.989 | locus YGR135W, strain pre9, active compounds read low 0.994 | locus YGR252W, strain gcn5, active compounds read low 0.964 | locus YHR030C, strain SLT2, active compounds read low 1 | locus YHR079C, strain IRE1 (second series), active compounds read low 0.995 | locus YHR094C, strain hxt1, active compounds read low 0.989 | locus YHR129C, strain ARP1, active compounds read low 0.994 | locus YHR200W, strain rpn10, active compounds read low 0.983 | locus YIL066C, strain RNR3, active compounds read low 0.968 | locus YIL073C, strain SPO22, active compounds read low 1.01 | locus YIL125W, strain kgd1, active compounds read low 0.985 | locus YIR030C, strain dcg1, active compounds read low 0.997 | locus YJL095W, strain BCK1, active compounds read low 1.04 | locus YJL134W, strain LCB3, active compounds read low 0.994 | locus YJL168C, strain set2, active compounds read low 0.998 | locus YJL187C, strain SWE1 (second series), active compounds read low 1.01 | locus YJR043C, strain POL32, active compounds read low 0.993 | locus YKL009W, strain mrt4, active compounds read low 1 | locus YKL068W, active compounds read low 0.979 | locus YKL085W, strain MDH1 (second series), active compounds read low 0.982 | locus YKL085W, strain MDH1, active compounds read low 0.982 | locus YKL190W, strain CNB1, active compounds read low 1.01 | locus YKR001C, strain vps1, active compounds read low 1.01 | locus YLR039C, strain RIC1, active compounds read low 0.99 | locus YLR058C, strain SHM2, active compounds read low 0.986 | locus YLR102C, strain apc9, active compounds read low 0.987 | locus YLR262C, strain YPT6, active compounds read low 0.961 | locus YLR268W, strain sec22, active compounds read low 1.03 | locus YLR330W, strain CHS5, active compounds read low 0.996 | locus YLR342W, strain FKS1 (second series), active compounds read low 0.995 | locus YLR371W, strain rom2, active compounds read low 0.978 | locus YLR418C, strain cdc73, active compounds read low 0.984 | locus YML016C, strain PPZ1, active compounds read low 0.992 | locus YML032C, strain rad52, active compounds read low 0.97 | locus YML124C, strain tub3, active compounds read low 0.987 | locus YMR078C, strain ctf18, active compounds read low 0.994 | locus YMR223W, strain ubp8, active compounds read low 0.985 | locus YMR307W, strain GAS1, active compounds read low 0.965 | locus YNL067W, strain RPL9B, active compounds read low 1.03 | locus YNL128W, strain TEP1, active compounds read low 1 | locus YNL233W, strain BNI4, active compounds read low 1.04 | locus YNL250W, strain rad50, active compounds read low 0.965 | locus YNL271C, strain bni1, active compounds read low 1 | locus YNL298W, strain CLA4, active compounds read low 1.01 | locus YNL307C, strain MCK1, active compounds read low 0.995 | locus YNL322C, strain KRE1, active compounds read low 0.984 | locus YNR052C, strain pop2, active compounds read low 1 | locus YOL006C, strain TOP1, active compounds read low 1.05 | locus YOL012C, strain htz1 1.36 | locus YOL147C, strain pex11, active compounds read low 0.988 | locus YOR061W, strain CKA2, active compounds read low 0.971 | locus YOR069W, strain VPS5, active compounds read low 0.993 | locus YOR136W, strain idh2, active compounds read low 0.992 | locus YOR144C, strain elg1, active compounds read low 0.985 | locus YOR184W, strain ser1, active compounds read low 0.979 | locus YOR316C, strain cot1, active compounds read low 0.999 | locus YPL055C, strain LGE1, active compounds read low 1.01 | locus YPR119W, strain clb2, active compounds read low 0.998 | locus YPR141C, strain kar3, active compounds read low 0.982 | locus YPR163C, strain tif3, active compounds read low 0.991 | locus YPR167C, strain met16, active compounds read low 0.992 | strain wtn01, active compounds read low 1.01
